For 30 compounds, outcome and AC50 results are on record in PubChem BioAssay (EPA / NIEHS).

Assay [1] deals with human AKT serine/threonine Kinase 2 (AKT2), AKT2 (gene 208) (UniProt P31751). As to the kind of experiment: NVS_ENZ_hAKT2: NovaScreen (NVS) Enzymatic Assay for human AKT serine/threonine Kinase 2 (AKT2) (AID 2283141). Here is the method: NVS_ENZ_hAKT2 is a biochemical, single-readout assay that uses extracted gene-proteins in a cell-free assay. Measurements were taken 1 hour after chemical dosing in a 384-well plate.NVS_ENZ_hAKT2 is one of one assay component(s) measured or calculated from the NVS_ENZ_hAKT2 assay. It is designed to make measurements of enzyme activity, a form of enzyme reporter, as detected with fluorescence intensity signals by Fluorescence and electrophoretic mobility shift technology.Data from the assay component NVS_ENZ_hAKT2 was analyzed into 1 assay endpoint. This assay endpoint, NVS_ENZ_hAKT2, was analyzed in the positive analysis fitting direction relative to DMSO as the negative control and baseline of activity. Using a type of enzyme reporter, loss-of-signal activity can be used to understand changes in the enzymatic activity as they relate to the gene AKT2. Furthermore, this assay endpoint can be referred to as a primary readout, because this assay has produced multiple assay endpoints where this one serves a enzymatic activity function. To generalize the intended target to other relatable targets, this assay endpoint is annotated to the kinase intended target family, where the subfamily is serine/threonine kinase.
Binding assays used specific radioligands (tritiated, iodinated) with non-radioactive competitive displacement ligands in agonist or antagonist protocols (as indicated) and various reference compounds and inhibitors to titrate specific binding to receptors and transporters. Most enzyme assays (CYPs, kinases, phosphatases, proteases, HDACs) used recombinant protein and specific substrates (fluorescence mostly, some colorimetric and radioactive) and inhibitors, followed by a biochemical separation of substrate and product. All assays for the biochemical HTS were initially run in duplicate at a single concentration (10 uM for CYP450 assays and 25 uM for all others). Assay-chemical combinations meeting a pre-defined threshold (e.g., 30% inhibition and other criteria defined below) were then run in singleton concentration-response format with maximum concentration of 20 uM for CYPs and 50 uM for all others. Each assay was run with positive and negative controls, and concurrent controls on every plate. The follow-up (secondary) screen tested active chemical-pairs in concentration series, as well as a few additional assays not tested in the primary screen, some selected negative inactives, and several cases re-run in the concentration series for confirmatory purposes.

The next assay deals with CDK2 (gene 1017) (UniProt P24941). The assay is described as follows: NVS_ENZ_hCDK2: NovaScreen (NVS) Enzymatic Assay for human Cyclin-Cependent Kinase 2 (CDK2) (AID 2283144). The method in brief:
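Compounds screened in duplicate at 25 uM, then in singleton concentration-response to a maximum of 50 uM, against recombinant CDK2; kinase activity read 1 hr after dosing by fluorescence with mobility-shift separation of substrate and product.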

Assay [2] concerns the target human Casein Kinase 1-delta (CK1D), CSNK1D (gene 1453) (UniProt P48730). The assay is described as follows: NVS_ENZ_hCK1D: NovaScreen (NVS) Enzymatic Assay for human Casein Kinase 1-delta (CK1D) (AID 2283148). In outline:
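Recombinant human CK1-delta, cell-free; fluorescent substrate with electrophoretic mobility-shift separation of product, read 1 h after dosing. Single 25 uM duplicate screen, then concentration-response up to 50 uM; loss of signal vs DMSO.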

Assay [3] deals with human Elastase, ELANE (gene 1991) (UniProt P08246). The assay is described as follows: NVS_ENZ_hElastase: NovaScreen (NVS) Enzymatic Assay for human Elastase (AID 2283153). The method in brief:
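Concentration-response to 50 uM max, run singly for chemicals passing a threshold (e.g., 30% inhibition) in a duplicate 25 uM single-point screen. Neutrophil-derived human elastase, absorbance read-out of enzyme activity at 1.5 h; DMSO baseline.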

Assay [4] deals with human FYN Proto-Oncogene, Src family Tyrosine Kinase (Fyn), FYN (gene 2534) (UniProt P06241). As to the kind of experiment: NVS_ENZ_hFyn: NovaScreen (NVS) Enzymatic Assay for human FYN Proto-Oncogene, Src family Tyrosine Kinase (Fyn) (AID 2283161). In outline:
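Cell-free kinase activity read by fluorescence after mobility-shift separation of substrate and product, 1 h post-dose. Initial single concentration 25 uM in duplicate, then concentration-response follow-up; DMSO baseline.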

For assay [5], the target named is human Colony Stimulating Factor 1 Receptor (CSF1R), CSF1R (gene 1436) (UniProt P07333). As to the kind of experiment: NVS_ENZ_hCSF1R: NovaScreen (NVS) Enzymatic Assay for human Colony Stimulating Factor 1 Receptor (CSF1R) (AID 2283150). In outline:
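Compounds screened in duplicate at 25 uM, then concentration-response (top 50 uM) for those passing threshold such as 30% inhibition; recombinant CSF1R activity measured 1 h post-dosing via fluorescent substrate/product mobility-shift separation, loss of signal versus DMSO.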

Assay [6] concerns the target human Caspase 8 (CASP8), CASP8 (gene 841) (UniProt Q14790). The assay is described as follows: NVS_ENZ_hCASP8: NovaScreen (NVS) Enzymatic Assay for human Caspase 8 (CASP8) (AID 2283146). The method in brief: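 The primary screen tested compounds in duplicate at a single 25 uM concentration, with actives followed up in concentration series. Activity of recombinant (E. coli) protease was measured by fluorescence 1 h post-dose, as signal loss against DMSO.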

The target of assay [7] is human Dual Specificity Protein Phosphatase 3 (DUSP3), DUSP3 (gene 1845) (UniProt P51452). The assay is described as follows: NVS_ENZ_hDUSP3: NovaScreen (NVS) Enzymatic Assay for human Dual Specificity Protein Phosphatase 3 (DUSP3) (AID 2283152).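 Note: phosphatase activity of recombinant human DUSP3 on a fluorogenic substrate without cells.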 In outline:
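Cell-free fluorescence-intensity enzyme activity assay with recombinant protein and substrate; loss of signal fitted relative to DMSO baseline. Primary screen in duplicate at 25 uM, actives then run in concentration series; measured 0 h after dosing.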

Assay [8] has as its target human Ephrin type-A Receptor 1 (EphA1), EPHA1 (gene 2041) (UniProt P21709). As to the kind of experiment: NVS_ENZ_hEphA1: NovaScreen (NVS) Enzymatic Assay for human Ephrin type-A Receptor 1 (EphA1) (AID 2283158).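 Note: activity is signal loss versus DMSO meaning EphA1 kinase inhibition.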 In outline: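 Recombinant kinase, fluorescent substrate, mobility-shift separation, fluorescence read at 1 h. Single-point duplicates at 25 uM; hits (e.g., ≥30% inhibition) run singleton concentration-response, max 50 uM. DMSO = negative control/baseline.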

The target of assay [9] is Histone deacetylase 3 (Homo sapiens) (UniProt O15379). As to the kind of experiment: NVS_ENZ_hHDAC3: NovaScreen (NVS) Enzymatic Assay for human Histone Deacetylase 3 (HDAC3) (AID 2283163). The method in brief: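 Cell-free enzyme format: loss of fluorescent product after mobility-shift separation, 1 h incubation, recombinant human HDAC3. Single 25 uM duplicate screen first, then concentration series to a 50 uM top for hits; DMSO as baseline.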

Structures are written as SMILES. Records with an inconclusive call do not appear. The source made the active and inactive calls. Rule for the calls: active = hit-call score of the fitted dose curve at least 0.9, where 1 is the maximum; inconclusive = response in the unintended direction; inactive = score below 0.9.

The AC50 is the concentration giving half of the maximal activity seen.

human Colony Stimulating Factor 1 Receptor (CSF1R), CSF1R (gene 1436), sequence (P07333 whole entry, looked up): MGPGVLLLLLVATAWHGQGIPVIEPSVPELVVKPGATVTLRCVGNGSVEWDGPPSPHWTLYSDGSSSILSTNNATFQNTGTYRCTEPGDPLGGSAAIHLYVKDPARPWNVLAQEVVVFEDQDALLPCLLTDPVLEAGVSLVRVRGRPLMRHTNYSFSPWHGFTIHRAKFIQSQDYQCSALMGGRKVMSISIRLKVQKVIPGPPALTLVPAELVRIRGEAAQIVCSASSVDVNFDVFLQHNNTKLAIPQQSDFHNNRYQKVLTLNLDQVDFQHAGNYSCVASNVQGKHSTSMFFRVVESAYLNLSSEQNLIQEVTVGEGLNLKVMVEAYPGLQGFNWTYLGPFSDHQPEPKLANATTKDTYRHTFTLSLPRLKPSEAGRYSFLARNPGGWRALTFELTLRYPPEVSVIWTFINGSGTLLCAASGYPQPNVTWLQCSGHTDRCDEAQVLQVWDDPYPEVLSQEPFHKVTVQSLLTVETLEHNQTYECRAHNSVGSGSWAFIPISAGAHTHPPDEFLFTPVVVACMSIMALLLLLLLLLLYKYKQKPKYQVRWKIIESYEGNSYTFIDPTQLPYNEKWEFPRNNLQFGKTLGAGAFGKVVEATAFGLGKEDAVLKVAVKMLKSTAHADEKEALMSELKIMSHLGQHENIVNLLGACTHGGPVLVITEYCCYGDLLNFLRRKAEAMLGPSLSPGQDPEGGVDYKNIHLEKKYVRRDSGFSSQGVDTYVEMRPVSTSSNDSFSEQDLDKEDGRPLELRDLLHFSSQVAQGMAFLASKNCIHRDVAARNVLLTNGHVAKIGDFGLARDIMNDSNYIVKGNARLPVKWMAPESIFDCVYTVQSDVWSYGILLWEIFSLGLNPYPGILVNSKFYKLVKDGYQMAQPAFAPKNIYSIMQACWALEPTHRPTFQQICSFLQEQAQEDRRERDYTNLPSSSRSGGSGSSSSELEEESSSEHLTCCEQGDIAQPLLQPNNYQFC
human Casein Kinase 1-delta (CK1D), CSNK1D (gene 1453), sequence (P48730 whole entry, looked up): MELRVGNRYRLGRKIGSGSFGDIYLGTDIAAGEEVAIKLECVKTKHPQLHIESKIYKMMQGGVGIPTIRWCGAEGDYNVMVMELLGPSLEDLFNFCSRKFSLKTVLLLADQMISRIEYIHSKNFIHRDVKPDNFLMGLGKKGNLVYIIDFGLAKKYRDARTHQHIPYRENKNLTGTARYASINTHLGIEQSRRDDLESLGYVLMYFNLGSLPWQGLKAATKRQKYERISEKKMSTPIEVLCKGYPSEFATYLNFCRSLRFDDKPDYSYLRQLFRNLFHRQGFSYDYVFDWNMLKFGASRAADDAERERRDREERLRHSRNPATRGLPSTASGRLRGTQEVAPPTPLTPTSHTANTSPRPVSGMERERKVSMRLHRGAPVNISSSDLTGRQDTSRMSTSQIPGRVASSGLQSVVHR
human Dual Specificity Protein Phosphatase 3 (DUSP3), DUSP3 (gene 1845), sequence (P51452 whole entry, looked up): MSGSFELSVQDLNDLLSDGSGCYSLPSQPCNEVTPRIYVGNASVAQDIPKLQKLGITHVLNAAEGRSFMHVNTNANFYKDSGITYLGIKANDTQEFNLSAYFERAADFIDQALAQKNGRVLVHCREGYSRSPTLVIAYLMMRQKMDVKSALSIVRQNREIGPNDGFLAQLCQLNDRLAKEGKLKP
human Caspase 8 (CASP8), CASP8 (gene 841), sequence (Q14790 whole entry, looked up): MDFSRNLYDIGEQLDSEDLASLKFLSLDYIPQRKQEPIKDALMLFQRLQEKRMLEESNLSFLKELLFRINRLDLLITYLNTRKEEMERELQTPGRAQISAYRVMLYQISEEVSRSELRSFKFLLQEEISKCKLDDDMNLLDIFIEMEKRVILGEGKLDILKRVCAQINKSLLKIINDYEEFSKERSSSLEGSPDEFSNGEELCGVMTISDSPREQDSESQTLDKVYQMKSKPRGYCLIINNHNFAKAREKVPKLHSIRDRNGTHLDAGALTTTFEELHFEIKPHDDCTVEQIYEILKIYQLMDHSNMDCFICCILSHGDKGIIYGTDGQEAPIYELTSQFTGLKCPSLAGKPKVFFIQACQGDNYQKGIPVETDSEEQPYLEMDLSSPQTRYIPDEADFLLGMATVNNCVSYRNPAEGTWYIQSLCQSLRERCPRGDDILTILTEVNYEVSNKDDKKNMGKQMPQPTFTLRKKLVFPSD
human Ephrin type-A Receptor 1 (EphA1), EPHA1 (gene 2041), sequence (P21709 whole entry, looked up): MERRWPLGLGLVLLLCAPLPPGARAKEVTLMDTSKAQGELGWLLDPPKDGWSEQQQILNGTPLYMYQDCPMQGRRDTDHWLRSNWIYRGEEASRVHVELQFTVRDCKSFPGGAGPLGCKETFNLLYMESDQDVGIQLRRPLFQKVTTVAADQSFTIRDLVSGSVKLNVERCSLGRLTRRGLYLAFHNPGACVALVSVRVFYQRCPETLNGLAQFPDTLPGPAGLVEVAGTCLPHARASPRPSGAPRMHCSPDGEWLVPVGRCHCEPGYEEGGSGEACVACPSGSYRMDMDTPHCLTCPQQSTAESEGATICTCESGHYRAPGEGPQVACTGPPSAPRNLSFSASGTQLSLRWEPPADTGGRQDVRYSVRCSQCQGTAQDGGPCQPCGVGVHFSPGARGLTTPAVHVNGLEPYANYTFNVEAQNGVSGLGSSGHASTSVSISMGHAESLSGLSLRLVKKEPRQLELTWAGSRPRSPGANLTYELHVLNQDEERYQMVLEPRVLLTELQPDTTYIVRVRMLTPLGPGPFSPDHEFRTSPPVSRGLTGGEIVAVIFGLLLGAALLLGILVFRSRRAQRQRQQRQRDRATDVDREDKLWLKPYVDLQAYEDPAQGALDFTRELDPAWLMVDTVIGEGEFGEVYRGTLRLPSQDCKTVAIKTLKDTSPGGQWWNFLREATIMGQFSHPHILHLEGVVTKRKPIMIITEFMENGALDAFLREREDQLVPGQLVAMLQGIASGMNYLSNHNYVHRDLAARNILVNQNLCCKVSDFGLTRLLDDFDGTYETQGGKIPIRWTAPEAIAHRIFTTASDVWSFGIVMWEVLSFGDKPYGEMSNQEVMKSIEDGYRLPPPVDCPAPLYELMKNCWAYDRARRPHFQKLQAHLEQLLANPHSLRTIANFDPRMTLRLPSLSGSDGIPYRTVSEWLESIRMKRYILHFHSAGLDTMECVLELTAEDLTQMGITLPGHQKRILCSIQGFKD
human Elastase, ELANE (gene 1991), sequence (P08246 whole entry, looked up): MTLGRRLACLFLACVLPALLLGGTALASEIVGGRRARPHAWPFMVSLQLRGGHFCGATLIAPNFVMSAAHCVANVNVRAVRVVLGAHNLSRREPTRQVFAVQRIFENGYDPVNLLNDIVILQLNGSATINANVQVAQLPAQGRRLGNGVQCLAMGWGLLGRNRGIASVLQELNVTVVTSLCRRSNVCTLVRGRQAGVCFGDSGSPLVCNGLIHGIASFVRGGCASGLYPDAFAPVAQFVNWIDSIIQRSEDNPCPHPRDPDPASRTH
human AKT serine/threonine Kinase 2 (AKT2), AKT2 (gene 208), sequence (P31751 whole entry, looked up): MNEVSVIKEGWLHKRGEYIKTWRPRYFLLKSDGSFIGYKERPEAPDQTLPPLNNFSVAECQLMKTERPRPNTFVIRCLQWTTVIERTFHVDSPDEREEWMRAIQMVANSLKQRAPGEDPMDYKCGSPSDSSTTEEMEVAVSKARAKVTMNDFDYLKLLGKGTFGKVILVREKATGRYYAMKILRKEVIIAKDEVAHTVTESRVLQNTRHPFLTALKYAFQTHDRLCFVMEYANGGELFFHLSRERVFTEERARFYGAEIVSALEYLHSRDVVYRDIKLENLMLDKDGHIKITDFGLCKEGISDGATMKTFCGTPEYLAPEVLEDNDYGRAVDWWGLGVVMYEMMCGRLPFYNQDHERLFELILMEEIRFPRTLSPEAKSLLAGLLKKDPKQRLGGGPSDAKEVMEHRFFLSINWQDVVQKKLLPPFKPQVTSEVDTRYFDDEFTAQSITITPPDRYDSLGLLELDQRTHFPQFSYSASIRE
human FYN Proto-Oncogene, Src family Tyrosine Kinase (Fyn), FYN (gene 2534), sequence (P06241 whole entry, looked up): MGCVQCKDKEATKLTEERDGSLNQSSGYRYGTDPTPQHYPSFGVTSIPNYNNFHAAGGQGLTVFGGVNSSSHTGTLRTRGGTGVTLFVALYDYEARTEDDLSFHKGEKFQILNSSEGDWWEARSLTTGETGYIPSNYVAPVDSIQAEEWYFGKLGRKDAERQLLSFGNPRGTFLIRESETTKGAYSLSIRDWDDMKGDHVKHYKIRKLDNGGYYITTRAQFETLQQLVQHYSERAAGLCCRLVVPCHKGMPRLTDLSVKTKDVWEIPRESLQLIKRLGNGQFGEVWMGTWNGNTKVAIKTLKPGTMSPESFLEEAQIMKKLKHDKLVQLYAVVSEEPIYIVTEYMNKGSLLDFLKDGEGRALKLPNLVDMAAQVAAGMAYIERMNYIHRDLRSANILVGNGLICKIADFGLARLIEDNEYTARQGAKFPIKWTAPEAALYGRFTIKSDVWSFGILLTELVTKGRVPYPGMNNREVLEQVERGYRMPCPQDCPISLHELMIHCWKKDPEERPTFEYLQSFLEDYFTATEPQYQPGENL
Histone deacetylase 3 (Homo sapiens), sequence (O15379 whole entry, looked up): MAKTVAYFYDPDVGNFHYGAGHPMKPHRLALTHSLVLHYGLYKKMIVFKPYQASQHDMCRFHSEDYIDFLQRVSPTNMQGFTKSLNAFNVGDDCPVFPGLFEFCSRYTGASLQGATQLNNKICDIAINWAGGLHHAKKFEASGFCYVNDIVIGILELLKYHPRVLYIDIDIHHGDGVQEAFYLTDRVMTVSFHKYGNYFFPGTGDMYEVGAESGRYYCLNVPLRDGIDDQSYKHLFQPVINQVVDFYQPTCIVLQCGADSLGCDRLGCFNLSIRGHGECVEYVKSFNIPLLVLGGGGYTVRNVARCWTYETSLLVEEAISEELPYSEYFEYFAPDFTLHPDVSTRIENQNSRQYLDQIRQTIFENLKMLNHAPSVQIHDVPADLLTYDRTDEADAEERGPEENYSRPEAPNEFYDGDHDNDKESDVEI

`CC1=C(/C=C/C(C)=C/C=C/C(C)=C/CO)C(C)(C)CCC1`: the result (in assay [1]; in the assay with CDK2 (gene 1017); in assay [2]; in assay [4]) was inactive. Also, in assay [3], the AC50 is 21.8 µM (active).
With `CCOc1ccc2c(c1)C(C)=CC(C)(C)N2`, the AC50 in [5] is 25 µM (active).
`O=C(O)Cc1ccccc1Nc1c(Cl)cccc1Cl`: the AC50 in assay [6] is 12.3 µM (active).
Turning to `Oc1ccc2c(c1)OC[C@@H](N1CCC(O)(c3ccc(F)cc3)CC1)[C@H]2O`, the call in [7] was inactive.
In the case of `O=C(OCCCCCOC(=O)c1ccccc1)c1ccccc1`, the result in [1], in assay [2] and in assay [5] was inactive.
For the compound `CCCCCCCCCCCCCCCCCC(=O)O`, the results for the AC50 in [7] and in assay [3] were 19.6 µM (active) and 7.85 µM (active), respectively.
As for `CNC(=O)[C@H]1O[C@@H](n2cnc3c(NCc4cc(Cl)ccc4OCc4cc(C)no4)ncnc32)[C@H](O)[C@@H]1N`, in assay [6], the outcome was inactive.
Regarding `NS(=O)(=O)c1cc2c(cc1Cl)NCNS2(=O)=O`, the result in assay [5] was inactive.
As for `COc1cc(C=O)ccc1O`, the outcome in [3] and in assay [8] was inactive.
Turning to `FC(F)(F)C(F)(F)C(F)(F)C(F)(F)C(F)(F)C(F)(F)CCI`, the call (with CDK2 (gene 1017); in assay [6]; in assay [5]; in assay [8]) was inactive.
As to `CCCCCC(=O)O`, the outcome in assay [1] was inactive.
With `CC(=O)Oc1ccccc1C(=O)O`, the outcome in [5] was inactive.
Turning to `CC(C)c1ccc(C(=O)N=C(N)N)cc1S(C)(=O)=O`, in assay [9], the compound was called inactive.
Consider `CCc1c(C(=O)NN2CCCCC2)nn(-c2ccc(Cl)cc2Cl)c1-c1ccc(Br)cc1`, for which the compound was called inactive in assay [5] and in assay [3].
Regarding `Cc1ccccc1Cl`, in [2], the compound was called inactive.
As to `CC(=O)C(C)=CC1C(C)=CCCC1(C)C` (stereo not given), the outcome in assay [2] was inactive.
In the case of `Cc1ccc2ncccc2c1`, the compound was called inactive in assay [1]. Besides, the AC50 in assay [2] was 4.96 µM (active).
Take `CCCCC(CC)COC(=O)CC(C(=O)OCC(CC)CCCC)S(=O)(=O)O` (stereo not given): the values for the AC50 in assay [7] and in assay [3] were 14.7 µM (active) and 25 µM (active), respectively.
For `Nc1ccc2c(c1)C(=O)c1ccccc1C2=O`, the AC50 in [3] is 15.5 µM (active).
As for `CC1(C)NC(=O)NC1=O`, the call in assay [1] was inactive.
As to `O=c1c(O)c(-c2ccc(O)c(O)c2)oc2cc(O)cc(O)c12`, the outcome in [1], in assay [3] and in assay [9] was inactive.
As to `NCCO`, the compound was called inactive in assay [2] and in assay [4].
As to `Cc1nc(-c2ccc3c(c2)CCN(CCC2CCC(NC(=O)/C=C/c4ccc(F)cc4)CC2)CC3)no1` (stereo not given), in [3], the AC50 was 18.3 µM (active).
On to `Nc1ccccc1N`, for which the half-maximal activity concentration (AC50) in assay [7] is 16.4 µM (active).
On to `COc1cc(-c2nc(NC(=O)c3cc4cc(C)cc(C)c4n3CC(=O)O)sc2CCC2CCCCC2)c(OC)cc1Cl`, for which the AC50 in assay [7] is 1.23 µM (active); in [3] it was 5.61 µM (active).
Take `Cc1oc(-c2ccccc2)nc1CCOc1cccc2c1ccn2CCC(=O)O`: in assay [3], the AC50 is 11.9 µM (active). Further, in [8], the outcome was inactive.
Turning to `Nc1nc(N)c2nc(CNc3ccc(C(=O)N[C@@H](CCC(=O)O)C(=O)O)cc3)cnc2n1`, the compound was called inactive in assay [3].
Turning to `CC1(C)CC(N=C=O)CC(C)(CN=C=O)C1` (stereo not given), in assay [1], the concentration at half-maximal activity (AC50) was 6.21 µM (active). The result in [6] was inactive.
Consider `Cc1cccc(Nc2cc(Cl)nc(SCC(=O)O)n2)c1C`, for which the compound was classed as inactive in [3].
For the compound `CCOC(=O)CCC(=O)OCC`, the result in assay [1] was inactive.
